# Measurements taken from the supplement of paper PMC8728848.
# Many of the other results were omitted from the sample, so the strongest signals are more common in it than they were.
# Legend:
# Test in all cases: glycan array binding signal (z-score within array); higher = stronger binding
# Conditions in all cases: glycan notation: IUPAC condensed, linker removed
# [1] = target: Fuc(a1-2)Gal(b1-3)GalNAc(b1-4)[Neu5Ac(a2-3)]Gal(b1-4)Glc
# Outline: (§1)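 Arrays were curated from the Consortium for Functional Glycomics database, 3228 in total, and kept only where the protein sequence was available. Binding is expressed as a within-array Z-score. This score was averaged across arrays of the same protein sequence at different concentrations or buffers and across linkers, and negative values can be read as non-binding.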
# [2] = target: Fuc(a1-2)Gal(b1-3)[Fuc(a1-4)]GlcNAc
# Outline: as §1
# [3] = target: Fuc(a1-2)Gal(b1-4)[Fuc(a1-3)]GlcNAc(b1-2)Man(a1-3)[Fuc(a1-2)Gal(b1-4)[Fuc(a1-3)]GlcNAc(b1-2)Man(a1-6)]Man(b1-4)GlcNAc(b1-4)GlcNAc
# Outline: as §1
# [4] = target: Fuc(a1-2)[Gal(a1-3)]Gal(b1-4)Glc
# Outline: as §1
# [5] = target: Fuc(a1-2)[Gal(a1-3)]Gal(b1-4)GlcNAc
# Outline: as §1
# [6] = target: Fuc(a1-3)[Gal(b1-4)]GlcNAc(b1-4)Gal(b1-4)[Fuc(a1-3)]GlcNAc(b1-4)Gal(b1-4)[Fuc(a1-3)]GlcNAc
# Outline: as §1
# [7] = target: Fuc(a1-3)[Gal3S(b1-4)]GlcNAc6S
# Outline: as §1
# Fuc(a1-4)GlcNAc = target: Fuc(a1-4)GlcNAc
# Outline: as §1
# Gal(a1-3)Gal = target: Gal(a1-3)Gal
# Outline: as §1
# [8] = target: Gal(a1-3)Gal(b1-3)[Fuc(a1-4)]GlcNAc(b1-2)Man(a1-3)[Gal(a1-3)Gal(b1-3)[Fuc(a1-4)]GlcNAc(b1-2)Man(a1-6)]Man(b1-4)GlcNAc(b1-4)GlcNAc
# Outline: as §1
# [9] = target: Gal(a1-3)Gal(b1-4)GlcNAc(b1-3)GalNAc
# Outline: as §1
# [10] = target: Gal(b1-3)GlcNAc(b1-3)Gal(b1-4)GlcNAc(b1-6)[Gal(b1-3)GlcNAc(b1-3)]Gal(b1-4)Glc
# Outline: as §1
# [11] = target: Gal(b1-3)[Fuc(a1-4)]GlcNAc(b1-3)Gal(b1-4)[Fuc(a1-3)]GlcNAc
# Outline: as §1
# [12] = target: Gal(b1-3)[Neu5Ac(a2-6)]GalNAc
# Outline: as §1
# [13] = target: Gal(b1-4)GlcNAc(b1-3)[Gal(b1-4)GlcNAc(b1-6)]Gal(b1-4)GlcNAc
# Outline: as §1
# [14] = target: Gal(b1-4)GlcNAc(b1-6)[Gal(b1-3)]GalNAc
# Outline: as §1
# [15] = target: GalNAc(b1-4)GlcNAc(b1-2)Man(a1-3)[GalNAc(b1-4)GlcNAc(b1-2)Man(a1-6)]Man(b1-4)GlcNAc(b1-4)GlcNAc
# Outline: as §1
# [16] = target: GlcNAc(a1-4)Gal(b1-4)GlcNAc(b1-3)Gal(b1-4)[Fuc(a1-3)]GlcNAc(b1-3)Gal(b1-4)[Fuc(a1-3)]GlcNAc
# Outline: as §1
# [17] = target: GlcNAc(b1-2)Gal(b1-3)GalNAc
# Outline: as §1
# [18] = target: GlcNAc(b1-3)Gal(b1-3)GalNAc
# Outline: as §1
# GlcNAc(b1-3)GalNAc = target: GlcNAc(b1-3)GalNAc
# Outline: as §1
# [19] = target: Man(a1-2)Man(a1-3)[Man(a1-6)]Man(a1-6)[Man(a1-2)Man(a1-3)]Man(b1-4)GlcNAc(b1-4)GlcNAc
# Outline: as §1
# [20] = target: Man(a1-3)[Man(a1-6)]Man(a1-6)[Man(a1-3)]Man
# Outline: as §1
# [21] = target: Neu5Ac(a2-3)Gal(b1-3)GlcNAc(b1-3)Gal(b1-4)GlcNAc
# Outline: as §1
# [22] = target: Neu5Ac(a2-3)Gal(b1-4)GlcNAc(b1-3)Gal(b1-4)GlcNAc(b1-3)Gal(b1-4)GlcNAc
# Outline: as §1
# [23] = target: Neu5Ac(a2-3)Gal(b1-4)GlcNAc(b1-3)Gal(b1-4)[Fuc(a1-3)]GlcNAc
# Outline: as §1
# [24] = target: Neu5Ac(a2-3)Gal(b1-4)[Fuc(a1-3)]GlcNAc(b1-3)GalNAc
# Outline: as §1
# [25] = target: Neu5Ac(a2-6)Gal(b1-4)GlcNAc(b1-2)Man(a1-3)[Neu5Ac(a2-6)Gal(b1-4)GlcNAc(b1-2)Man(a1-6)]Man(b1-4)GlcNAc(b1-4)GlcNAc
# Outline: as §1
# [26] = target: Neu5Ac(a2-6)Gal(b1-4)GlcNAc(b1-2)Man(a1-6)[GlcNAc(b1-2)Man(a1-3)]Man(b1-4)GlcNAc(b1-4)GlcNAc
# Outline: as §1
# [27] = target: Neu5Ac(a2-6)Gal(b1-4)GlcNAc(b1-3)GalNAc
# Outline: as §1
# [28] = target: Neu5Ac(a2-6)GlcNAc(b1-4)GlcNAc
# Outline: as §1
# [29] = target: Neu5Ac(a2-8)Neu5Ac(a2-8)Neu5Ac(a2-8)Neu5Ac(a2-3)[GalNAc(b1-4)]Gal(b1-4)Glc
# Outline: as §1
# [30] = target: Neu5Gc(a2-3)Gal(b1-4)GlcNAc
# Outline: as §1
binder,measurement,setting,value
"PEB3 (Campylobacter jejuni), Q0PBL7 (protein) MKKIITLFGACALAFSMANADVNLYGPGGPHTALKDIANKYSEKTGVKVNVNFGPQATWFEKAKKDADILFGASDQSALAIASDFGKDFNVSKIKPLYFREAIILTQKGNPLKIKGLKDLANKKVRIVVPEGAGKSNTSGTGVWEDMIGRTQDIKTIQNFRNNIVAFVPNSGSARKLFAQDQADAWITWIDWSKSNPDIGTAVAIEKDLVVYRTFNVIAKEGASKETQDFIAYLSSKEAKEIFKKYGWRE",glycan array binding signal (z-score),[1],0.671
same,glycan array binding signal (z-score),[2],7.5
same,glycan array binding signal (z-score),[3],4.64
same,glycan array binding signal (z-score),[4],-1.35
same,glycan array binding signal (z-score),[5],0.283
same,glycan array binding signal (z-score),[6],0.144
same,glycan array binding signal (z-score),[7],0.696
same,glycan array binding signal (z-score),Fuc(a1-4)GlcNAc,-0.82
same,glycan array binding signal (z-score),Gal(a1-3)Gal,-0.384
same,glycan array binding signal (z-score),[8],4.25
same,glycan array binding signal (z-score),[9],0.06
same,glycan array binding signal (z-score),[10],-0.921
same,glycan array binding signal (z-score),[11],-0.524
same,glycan array binding signal (z-score),[12],-1.27
same,glycan array binding signal (z-score),[13],-0.199
same,glycan array binding signal (z-score),[14],0.227
same,glycan array binding signal (z-score),[15],4.25
same,glycan array binding signal (z-score),[16],3.7
same,glycan array binding signal (z-score),[17],-0.834
same,glycan array binding signal (z-score),[18],2.96
same,glycan array binding signal (z-score),GlcNAc(b1-3)GalNAc,-0.715
same,glycan array binding signal (z-score),[19],-0.005
same,glycan array binding signal (z-score),[20],-1.11
same,glycan array binding signal (z-score),[21],-0.117
same,glycan array binding signal (z-score),[22],-1.17
same,glycan array binding signal (z-score),[23],0.473
same,glycan array binding signal (z-score),[24],4.53
same,glycan array binding signal (z-score),[25],0.39
same,glycan array binding signal (z-score),[26],-0.237
same,glycan array binding signal (z-score),[27],-0.21
same,glycan array binding signal (z-score),[28],-0.895
same,glycan array binding signal (z-score),[29],-0.3
same,glycan array binding signal (z-score),[30],-0.701
